Here are results for 40 compounds from PubChem BioAssay (NCI).

Structures are written as SMILES. Compounds without any hit were thinned out: in the full panel of roughly 83,000, 20% have a hit.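 Each cell line was grown in a 96-well plate and treated with one concentration of compound for 48 hours. Values below 10 were considered active.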 Unmarked numbers belong to inactive results. Active and inactive are the calls of the source.

In this assay the test system is SN12C renal. Briefly: NCI-60 one-dose screen, 48 h (100 = growth as untreated, 0 = no growth, -100 = all killed). Conditions: 10 µM unless noted. The procedure: Growth inhibition of the SN12C human tumor cell line is measured as a screen for anti-cancer activity. Cells are grown in 96 well plates and exposed to the test compound for 48 hours. Compounds are tested at a single concentration, which is 10^-5 M for most compounds. The reported endpoint is percent growth (GI% or GIPRCNT), where numbers from 0 - 100% represent growth inhibition, and numbers from -100% - 0 represent cell death. For example, a value of 40 represents 60% growth inhibition. A value of 0 means no net growth occurred over the course of the experiment. A value of -40 indicates 40% of cells at the beginning of the experiment died by the end of the experiment. A value of -100 means all cells are dead at the end of the experiment.
NCI-60 Human Tumor Cell Lines Screen was performed using the standard one-dose NCI protocol, which is described in more detail at https://dtp.cancer.gov/discovery_development/nci-60/default.htm.
Compounds with GIPRCNT values below 10 were considered active. Activity score was based on GIPRCNT using the following formula: […]
Score is 0 for GIPRCNT values of 100 or above, 50 for GIPRCNT values of 0, and 100 for GIPRCNT values of -100.
Turning to `Cn1cccc1C1CC(=O)N(CCC[Se]C#N)C1=O` (stereo not given), the growth was -3.67% (active).

For the compound `C=CCn1cc(C=C2C(=O)N(C)C(=O)N(C)C2=O)c2ccccc21`, the growth is 102%.

As for `CCOC(=O)C(Cc1ccc(N(CCCl)CCCl)cc1)NC(=O)C(CC(C)C)NC(C)=O` (stereo not given), the growth was 25.4%.

Turning to `C[C@]12CCc3sc(-c4ccccc4O)nc3C1=CC[C@@H]1[C@@H]2CC[C@]2(C)C(=O)CC[C@@H]12`, the growth is 101%.

As for `CC1=C2[C@@H](CC1)[C@]1(C)O[C@@](C(C)C)(C[C@H]1O)[C@H]2OC(=O)C1CC1c1ccccc1` (stereo not given in full), the growth was 91.7%.

On to `CC1(C)N=C(N)N=C(N)N1c1ccc(CCC(=O)Nc2ccc(S(=O)(=O)F)cc2)c(Cl)c1`, for which the growth was 28.9%.

With `ClCCN(CCCl)c1nc(Cl)c(C2CC(c3ccccc3)=NN2c2cc(Cl)cc(Cl)c2)s1` (stereo not given), the growth was 95.2%.

As for `CC[C@H](C)[C@H](NC(=O)c1ccccn1)C(=O)N(C)[C@H](C[C@@H](OC(C)=O)c1nc(C(=O)N[C@@H](Cc2ccccc2)C[C@H](C)C(=O)OC)cs1)C(C)C`, the growth is 46.9%.

As for `CCCCCCCCCCCCNC(c1ccccc1)C(O)c1ccccc1` (stereo not given), the growth is 68.5%.

On to `NC(=O)C(Br)c1ccccc1` (stereo not given), for which the growth was 88.7%.

In the case of `Cn1cc(C=O)c2nccnc21`, the growth is 104%.

As to `Fc1ccc2c(c1)c(-c1nc(-c3c[nH]c4ncccc34)cs1)cn2CCN1CCOCC1`, the growth was 65.8%.

Take `Oc1c(O)c(Cl)c(Cl)c(Cl)c1Cl`: the growth is 31.6%.

Take `CC(=O)O[C@H](C[C@H](C(C)C)N(C)C(=O)[C@@H](NC(=O)[C@H]1CCCCN1C)C(C)C)c1nc(C(=O)N[C@@H](Cc2ccccc2)C[C@H](C)C(=O)O)c(C(C)C)s1`: the growth is 16.6%.

As to `Cc1c(C)c([N+](=O)[O-])c(C)c(C)c1[N+](=O)[O-]`, the growth is 111%.

`O=C1NC(=O)C(=Cc2cccn2CCCCCn2c3ccccc3c(=O)c3ccccc32)C(=O)N1`: the growth was 106%.

Regarding `C[C@@H]1CCC2[C@@H](C)[C@H](OC(=O)CCC(=O)NCCNC(=O)Cc3cc(=O)oc4cc(N(C)C)ccc34)O[C@@H]3O[C@]4(C)CC[C@@H]1C23OO4` (stereo not given in full), the growth is 32.2%.

For the compound `COc1ccc(C2=CC(c3ccc(OC)c(OC)c3)c3c(c4ccccc4oc3=O)O2)cc1OC` (stereo not given), the growth is 58.7%.

Turning to `CC(C)(N)Cc1ccccc1`, the growth is 108%.

Regarding `O=P(Oc1ccc(Cl)cc1)(N1CC1)N1CC1`, the growth is 86.7%.

As for `CCCCCCCCCCCCCC[P+](CCCCCC)(CCCCCC)CCCCCC`, the growth is -79.1% (active).

`O=C(O)c1ccc([S-])cc1.[Au+].c1ccc(CN2[CH-]N(Cc3ccccc3)C(c3ccccc3)=C2c2ccccc2)cc1`: the growth was -67.8% (active).

With `CC1(C)CN1P(=O)(N1CC1(C)C)N1CC1(C)C` (stereo not given), the growth was 109%.

For the compound `CC[C@H](C)[C@H](NC(=O)C12C3C4C1C1C2C3C41NC)C(=O)N(C)[C@H](C[C@@H](OC(C)=O)c1nc(C(=O)N[C@@H](Cc2ccccc2)C[C@H](C)C(=O)OC)cs1)C(C)C` (stereo not given in full), the growth is 36.5%.

`CCCCCCCC[N+](C)(CCCCCCCC)CCCCCCCC`: the growth was -86.5% (active).

On to `O=NN1CCCc2cccc(O)c21`, for which the growth is 21.7%.

In the case of `CC1=C(O)[C@@](C)(CCCCC[C@H](C)CCCCc2ccc(O)cc2)OOC1=O`, the growth is 88.5%.

With `CCCCCCCCC(CO)NCCc1ccccc1` (stereo not given), the growth was 99.4%.

For `CC(=O)O[C@H]1CC[C@]2(C)[C@H]3CC[C@]4(C)[C@@H](OC(C)=O)CC[C@H]4[C@@H]3[C@@H](C)[C@]2(O)C1`, the growth was 101%.

As for `Cc1ccccc1NC(=NCCCN1CC1)Nc1ccccc1C`, the growth is 92.1%.

Consider `O=C(CC1(O)C(=O)N(Cc2ccccc2)c2ccc(Br)cc21)c1ccc(C(=O)NCC2CCC3(CC2)OOC2(CCCCC2)OO3)cc1` (stereo not given), for which the growth was -55.8% (active).

Turning to `CCCCCCCOC(C(=O)OCCN(CC)CC)(c1ccccc1)c1ccccc1`, the growth was 93.6%.

In the case of `Cc1ccc(Nc2nc3c(s2)C2=CC[C@@H]4[C@H](CC[C@]5(C)C(=O)CC[C@@H]45)[C@@]2(C)CC3)cc1`, the growth was 60%.

Consider `CC(=O)O[C@H]1CC[C@@]2(C)C(=CC[C@H]3[C@@H]4C[C@@H](N5CC5)[C@H](C(C)=O)[C@@]4(C)CC[C@@H]32)C1`, for which the growth was 88.9%.

Turning to `CNC(=O)Oc1ccc(N(C)C)cc1C(C)C`, the growth was 98.2%.

In the case of `COc1cc(C=C2c3ccccc3C(=O)c3ccccc32)ccc1OCCCCOc1cc2c(cc1OC)C(=O)N1CCCC1C=N2` (stereo not given), the growth is -68.6% (active).

As for `CCc1ccccc1[C@@H]1C[C@]2(C)CCO[C@@H]2OO1`, the growth was 98.7%.

As for `O=C(O)C1C(C(=O)O)C2(Cl)C(Cl)=C(Cl)C1(Cl)C2(Cl)Cl.[Hg]` (stereo not given), the growth is 87.4%.

As for `COc1ccc(-n2c(C)nc3cc(OC)c(OC)cc3c2=O)cc1OC`, the growth is 105%.

With `O[C@H](CN1CC1)[C@@H](O)CN1CC1`, the growth is 41.1%.
